Results as given in the supplement of paper PMC10849652.
Of roughly 7,900 targets only a part is listed; those with a hit were picked by preference. About 0.6% of all pairs of compound and target were hits.

How the values were obtained:
Test in all cases: log2 fold change, soluble protein after heating vs DMSO (PISA); higher = thermal stabilisation; K562 cells, 10 uM, 30 min; active = over 0.2 and 3.5 SD of the protein, either way, in both replicates (recomputed)
[1] = target: YAE1 (UniProt Q9NRH1)
Method in brief: (§1)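 Thermal stability values are relative to control samples and come from duplicates. They are expressed as log2 fold changes. For measurement, K562 cells (2×10^6 cells/mL) received 10 μM compound for 30 min, and aliquots were heated for 3 min over 48°C-58°C, pooled, and extracted at 4°C in PBS with 0.5% NP-40. Soluble protein, the supernatant after 21,000xg for 90 min, was quantified by TMTpro 16plex LC-MS/MS with equalised channel sums.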

[2] = target: YBX1 (UniProt C9J5V9)
Method in brief: as §1

[3] = target: YBX1 (UniProt P67809)
Method in brief: as §1

[4] = target: YES1 (UniProt P07947)
Method in brief: as §1

[5] = target: YIPF4 (UniProt Q9BSR8)
Method in brief: as §1

[6] = target: YIPF5 isoform 3 (UniProt Q969M3)
Method in brief: as §1

[7] = target: YIPF6 (UniProt Q96EC8)
Method in brief: as §1

[8] = target: YLPM1 (UniProt P49750)
Method in brief: as §1

[9] = target: YOD1 (UniProt Q5VVQ6)
Method in brief: as §1

[10] = target: YPEL5 (UniProt P62699)
Method in brief: as §1

[11] = target: YWHAB (UniProt P31946)
Method in brief: as §1

[12] = target: YWHAQ (UniProt P27348)
Method in brief: as §1

[13] = target: YWHAZ (UniProt E7ESK7)
Method in brief: as §1

[14] = target: YWHAZ (UniProt P63104)
Method in brief: as §1

[15] = target: YY1 (UniProt P25490)
Method in brief: as §1

[16] = target: ZADH2 (UniProt Q8N4Q0)
Method in brief: as §1

[17] = target: ZBTB21 (UniProt Q9ULJ3)
Method in brief: as §1

[18] = target: ZBTB43 (UniProt O43298)
Method in brief: as §1

[19] = target: ZC3H18 (UniProt Q86VM9)
Method in brief: as §1

[20] = target: ZBTB17 isoform 2 (UniProt Q13105)
Method in brief: as §1

Measured: log2 fold change

Chain of YAE1 (Q9NRH1 whole entry, looked up): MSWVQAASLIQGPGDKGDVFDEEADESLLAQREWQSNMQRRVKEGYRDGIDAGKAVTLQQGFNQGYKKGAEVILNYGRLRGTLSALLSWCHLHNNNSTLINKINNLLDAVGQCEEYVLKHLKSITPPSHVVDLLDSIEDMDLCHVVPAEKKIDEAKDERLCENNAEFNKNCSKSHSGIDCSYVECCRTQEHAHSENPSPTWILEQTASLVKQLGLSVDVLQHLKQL
Chain of YWHAB (P31946 whole entry, looked up): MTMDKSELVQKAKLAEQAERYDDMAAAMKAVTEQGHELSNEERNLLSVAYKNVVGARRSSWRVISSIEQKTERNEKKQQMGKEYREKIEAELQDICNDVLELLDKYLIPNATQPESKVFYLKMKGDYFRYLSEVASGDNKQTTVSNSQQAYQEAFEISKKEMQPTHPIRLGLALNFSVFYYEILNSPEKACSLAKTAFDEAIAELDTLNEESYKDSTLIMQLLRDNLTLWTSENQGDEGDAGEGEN
Chain of YLPM1 (P49750 whole entry, looked up): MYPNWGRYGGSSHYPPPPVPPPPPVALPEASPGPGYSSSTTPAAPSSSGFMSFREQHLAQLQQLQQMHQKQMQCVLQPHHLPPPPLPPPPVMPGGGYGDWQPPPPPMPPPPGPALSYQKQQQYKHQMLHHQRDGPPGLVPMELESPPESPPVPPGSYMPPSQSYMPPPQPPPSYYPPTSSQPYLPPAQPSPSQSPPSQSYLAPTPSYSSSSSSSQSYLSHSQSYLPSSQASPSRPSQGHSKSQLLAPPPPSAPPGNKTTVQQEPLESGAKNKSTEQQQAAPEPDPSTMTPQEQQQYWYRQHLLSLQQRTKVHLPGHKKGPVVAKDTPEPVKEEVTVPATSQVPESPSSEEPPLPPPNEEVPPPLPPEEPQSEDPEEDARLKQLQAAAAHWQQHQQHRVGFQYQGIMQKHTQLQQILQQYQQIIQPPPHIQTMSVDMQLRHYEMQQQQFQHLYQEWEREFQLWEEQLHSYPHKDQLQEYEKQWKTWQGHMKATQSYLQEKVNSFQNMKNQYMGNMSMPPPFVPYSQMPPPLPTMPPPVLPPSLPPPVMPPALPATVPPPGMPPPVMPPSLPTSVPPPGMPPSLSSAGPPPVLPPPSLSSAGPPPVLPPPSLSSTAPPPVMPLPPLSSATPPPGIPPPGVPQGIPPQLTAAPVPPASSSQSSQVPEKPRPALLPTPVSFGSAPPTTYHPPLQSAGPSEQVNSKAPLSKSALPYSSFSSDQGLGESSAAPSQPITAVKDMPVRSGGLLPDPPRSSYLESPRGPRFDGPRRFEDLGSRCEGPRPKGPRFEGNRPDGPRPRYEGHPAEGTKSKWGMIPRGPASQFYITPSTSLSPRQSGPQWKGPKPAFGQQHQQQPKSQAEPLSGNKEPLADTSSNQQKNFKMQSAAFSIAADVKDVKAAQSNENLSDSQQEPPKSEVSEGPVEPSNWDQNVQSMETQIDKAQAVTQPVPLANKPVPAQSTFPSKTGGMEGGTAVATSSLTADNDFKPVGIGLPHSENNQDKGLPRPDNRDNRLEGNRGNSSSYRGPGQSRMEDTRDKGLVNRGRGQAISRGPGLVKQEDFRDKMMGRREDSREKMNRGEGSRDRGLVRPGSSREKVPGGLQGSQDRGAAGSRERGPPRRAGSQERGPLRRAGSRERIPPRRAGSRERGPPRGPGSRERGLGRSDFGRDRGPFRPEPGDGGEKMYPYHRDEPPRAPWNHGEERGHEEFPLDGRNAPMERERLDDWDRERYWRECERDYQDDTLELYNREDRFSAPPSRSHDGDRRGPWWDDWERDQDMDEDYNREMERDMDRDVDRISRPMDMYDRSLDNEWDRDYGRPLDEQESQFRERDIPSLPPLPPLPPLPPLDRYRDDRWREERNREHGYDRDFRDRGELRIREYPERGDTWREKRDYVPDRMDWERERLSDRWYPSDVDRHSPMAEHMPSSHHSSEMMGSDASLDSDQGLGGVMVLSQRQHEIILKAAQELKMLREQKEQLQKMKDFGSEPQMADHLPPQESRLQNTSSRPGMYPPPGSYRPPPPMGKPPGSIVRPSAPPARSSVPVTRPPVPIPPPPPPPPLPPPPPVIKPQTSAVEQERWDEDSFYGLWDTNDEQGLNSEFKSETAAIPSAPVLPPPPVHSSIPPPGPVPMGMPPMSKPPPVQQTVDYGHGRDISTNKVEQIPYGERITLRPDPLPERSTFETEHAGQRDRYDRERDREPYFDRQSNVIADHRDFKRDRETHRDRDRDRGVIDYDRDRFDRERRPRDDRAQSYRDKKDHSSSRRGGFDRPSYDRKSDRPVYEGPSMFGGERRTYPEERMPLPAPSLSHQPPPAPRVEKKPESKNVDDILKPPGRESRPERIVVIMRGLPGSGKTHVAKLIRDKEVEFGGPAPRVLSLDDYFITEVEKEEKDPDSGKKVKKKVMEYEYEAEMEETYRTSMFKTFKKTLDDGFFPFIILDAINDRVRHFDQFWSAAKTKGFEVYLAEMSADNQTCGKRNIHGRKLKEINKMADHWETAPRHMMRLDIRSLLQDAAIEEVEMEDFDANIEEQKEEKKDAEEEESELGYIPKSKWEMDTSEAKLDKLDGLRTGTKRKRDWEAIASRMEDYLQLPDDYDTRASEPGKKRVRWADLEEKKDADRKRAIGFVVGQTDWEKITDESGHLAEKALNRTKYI
Chain of ZBTB43 (O43298 whole entry, looked up): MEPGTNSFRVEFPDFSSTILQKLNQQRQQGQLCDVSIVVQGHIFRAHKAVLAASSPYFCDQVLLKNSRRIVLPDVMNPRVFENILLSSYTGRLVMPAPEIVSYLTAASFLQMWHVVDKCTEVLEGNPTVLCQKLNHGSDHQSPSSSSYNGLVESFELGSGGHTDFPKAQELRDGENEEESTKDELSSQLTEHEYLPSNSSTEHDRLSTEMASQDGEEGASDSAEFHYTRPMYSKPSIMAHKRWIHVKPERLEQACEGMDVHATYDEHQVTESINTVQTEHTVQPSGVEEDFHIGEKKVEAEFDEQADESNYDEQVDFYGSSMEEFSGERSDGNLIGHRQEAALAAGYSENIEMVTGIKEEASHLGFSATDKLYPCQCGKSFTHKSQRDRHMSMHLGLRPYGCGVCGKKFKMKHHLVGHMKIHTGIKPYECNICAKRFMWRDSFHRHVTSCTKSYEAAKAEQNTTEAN
Chain of YES1 (P07947 whole entry, looked up): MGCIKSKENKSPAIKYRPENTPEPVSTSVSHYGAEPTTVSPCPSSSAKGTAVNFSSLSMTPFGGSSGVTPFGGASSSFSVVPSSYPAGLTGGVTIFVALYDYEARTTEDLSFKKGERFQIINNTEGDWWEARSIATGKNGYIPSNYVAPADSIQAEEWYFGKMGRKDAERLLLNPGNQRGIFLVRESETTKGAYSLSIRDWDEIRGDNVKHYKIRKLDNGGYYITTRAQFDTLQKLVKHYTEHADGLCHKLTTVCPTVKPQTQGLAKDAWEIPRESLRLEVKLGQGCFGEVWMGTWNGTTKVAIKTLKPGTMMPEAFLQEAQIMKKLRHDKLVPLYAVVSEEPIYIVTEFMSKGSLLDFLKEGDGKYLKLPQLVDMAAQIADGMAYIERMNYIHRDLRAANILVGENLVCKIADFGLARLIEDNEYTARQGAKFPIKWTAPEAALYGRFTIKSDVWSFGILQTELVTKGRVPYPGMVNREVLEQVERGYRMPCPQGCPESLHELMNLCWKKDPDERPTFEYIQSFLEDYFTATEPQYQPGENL
Chain of YWHAQ (P27348 whole entry, looked up): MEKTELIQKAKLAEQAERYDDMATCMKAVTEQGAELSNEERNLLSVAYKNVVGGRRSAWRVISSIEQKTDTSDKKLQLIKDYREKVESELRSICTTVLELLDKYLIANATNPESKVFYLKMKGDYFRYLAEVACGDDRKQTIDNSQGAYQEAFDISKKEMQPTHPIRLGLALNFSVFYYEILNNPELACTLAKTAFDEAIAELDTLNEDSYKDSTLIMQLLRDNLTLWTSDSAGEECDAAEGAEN
Chain of YPEL5 (P62699 whole entry, looked up): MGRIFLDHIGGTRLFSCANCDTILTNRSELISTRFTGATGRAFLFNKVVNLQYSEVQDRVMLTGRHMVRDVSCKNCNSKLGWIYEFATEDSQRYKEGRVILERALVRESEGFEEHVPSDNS
Chain of YIPF6 (Q96EC8 whole entry, looked up): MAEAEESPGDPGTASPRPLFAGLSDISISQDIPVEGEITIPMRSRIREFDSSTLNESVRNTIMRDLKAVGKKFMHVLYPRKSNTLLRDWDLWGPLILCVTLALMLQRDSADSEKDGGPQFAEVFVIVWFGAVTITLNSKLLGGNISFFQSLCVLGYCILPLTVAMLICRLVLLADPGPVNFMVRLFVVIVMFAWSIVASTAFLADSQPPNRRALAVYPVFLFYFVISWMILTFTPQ
Chain of YOD1 (Q5VVQ6 whole entry, looked up): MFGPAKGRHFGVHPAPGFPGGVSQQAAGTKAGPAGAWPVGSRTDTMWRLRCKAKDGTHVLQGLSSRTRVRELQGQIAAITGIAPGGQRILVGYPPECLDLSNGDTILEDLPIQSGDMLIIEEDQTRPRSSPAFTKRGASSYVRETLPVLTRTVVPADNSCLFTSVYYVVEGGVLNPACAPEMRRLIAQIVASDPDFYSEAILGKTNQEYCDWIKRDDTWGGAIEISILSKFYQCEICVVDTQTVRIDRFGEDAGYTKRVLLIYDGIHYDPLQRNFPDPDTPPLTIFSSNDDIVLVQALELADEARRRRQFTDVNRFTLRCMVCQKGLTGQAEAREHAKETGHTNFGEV
Chain of YWHAZ (UniProt P63104) (P63104 whole entry, looked up): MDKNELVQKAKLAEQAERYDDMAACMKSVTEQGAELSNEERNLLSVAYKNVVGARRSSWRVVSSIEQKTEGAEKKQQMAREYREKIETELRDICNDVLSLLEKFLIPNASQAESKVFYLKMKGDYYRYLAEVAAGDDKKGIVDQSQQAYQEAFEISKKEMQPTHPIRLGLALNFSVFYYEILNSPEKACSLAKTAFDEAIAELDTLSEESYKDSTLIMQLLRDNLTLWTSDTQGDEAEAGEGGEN

Cc1cccc(-c2[nH]c(C(C)(C)C)nc2-c2ccc3nccnc3c2)n1
inactive: [1] 0.019 | [2] -0.03 | [3] -0.11 | [4] 0.008 | [5] -0.067 | [6] -0.073 | [7] 0.047 | [8] 0.043 | [9] 0.026 | [10] 0.097 | [11] 0.021 | [12] 0.05 | [13] -0.064 | [14] 0.009 | [15] 0.039 | [16] -0.004 | [17] -0.03 | [18] -0.04 | [19] -0.029

COc1cc(C(=O)O)ccc1NC(=O)[C@@H]1N[C@@H](CC(C)(C)C)[C@](C#N)(c2ccc(Cl)cc2F)[C@H]1c1cccc(Cl)c1F [idasanutlin]
inactive: [1] 0.124 | [2] 0.131 | [3] 0.159 | [4] 0.041 | [5] -0.049 | [6] -0.051 | [7] -0.008 | [8] -0.026 | [9] -0.038 | [11] -0.053 | [12] -0.084 | [13] -0.061 | [14] -0.026 | [15] 0.077 | [16] -0.235 | [17] 0.026 | [18] 0.002 | [19] 0.23
active: [10] 0.491

C=CC(=O)N1CCC[C@@H](n2nc(-c3ccc(Oc4ccccc4)cc3)c3c(N)ncnc32)C1 [ibrutinib]
inactive: [1] -0.008 | [3] 0.103 | [4] 0.188 | [5] 0.009 | [6] -0.005 | [7] -0.001 | [8] -0.117 | [9] -0.016 | [10] 0.054 | [11] -0.013 | [12] 0.002 | [13] -0.167 | [14] 0.019 | [15] -0.032 | [16] 0.125 | [20] -0.05 | [17] -0.174 | [18] 0.064 | [19] 0.002

O=C1NC(=NCc2cccs2)S/C1=C\c1ccc2ncccc2c1
inactive: [1] -0.018 | [2] -0.002 | [3] -0.115 | [4] 0.094 | [5] -0.006 | [6] -0.008 | [7] 0.042 | [8] 0.057 | [9] 0.066 | [10] -0.021 | [11] 0.023 | [12] -0.201 | [13] -0.13 | [14] -0.154 | [15] -0.014 | [16] 0.042 | [17] -0.024 | [18] -0.081 | [19] 0.003

CCCc1cc(C)[nH]c(=O)c1CNC(=O)c1cc(-c2ccnc(N3CCN(C)CC3)c2)cc2c1cnn2C(C)C
inactive: [1] -0.083 | [3] 0.055 | [4] 0.075 | [5] -0.036 | [6] -0.005 | [7] -0.067 | [8] 0.083 | [9] -0.017 | [10] 0.014 | [11] -0.031 | [12] 0.241 | [13] -0.393 | [14] 0.056 | [15] -0.006 | [16] 0.004 | [20] -0.158 | [17] -0.008 | [19] -0.011

Cc1ccc(C(=O)N(CCCN)[C@@H](c2nc3cc(Cl)ccc3c(=O)n2Cc2ccccc2)C(C)C)cc1 [ispinesib]
inactive: [1] 0.063 | [3] -0.093 | [4] -0.097 | [5] -0.024 | [6] 0.08 | [7] 0.02 | [8] 0.034 | [9] -0.042 | [10] -0.039 | [11] 0.053 | [12] 0.241 | [13] -0.11 | [14] 0.149 | [15] -0.147 | [16] -0.107 | [17] -0.09 | [18] 0.164 | [19] 0.039

CCN(CCCOc1ccc2c(Nc3cc(CC(=O)Nc4cccc(F)c4)[nH]n3)ncnc2c1)CCOP(=O)(O)O [barasertib]
inactive: [1] 0.097 | [3] -0.127 | [4] -0.006 | [5] 0.026 | [6] -0.08 | [7] -0.041 | [8] 0.03 | [9] 0.051 | [10] 0.121 | [11] 0.003 | [12] 0.006 | [13] 0.114 | [14] -0.002 | [15] -0.01 | [16] 0.049 | [20] -0.048 | [17] -0.043 | [18] -0.105 | [19] -0.05

COc1ccc(Cn2ccc3ccc(C(=O)NO)cc32)cc1
inactive: [1] 0.013 | [2] -0.033 | [3] -0.019 | [4] 0.072 | [5] -0.098 | [6] -0.065 | [7] -0.019 | [8] 0.018 | [9] 0.037 | [10] -0.269 | [11] -0.028 | [12] 0.3 | [13] 0.006 | [14] -0.002 | [15] 0.069 | [16] 0.008 | [17] 0.026 | [18] 0.094 | [19] -0.009

CCCCN(Cc1ccc(C(=O)NO)cc1)C(=O)Nc1ccccc1 [Nexturastat A]
inactive: [1] 0.564 | [3] 0.231 | [4] 0.142 | [5] 0.021 | [6] 0.091 | [7] -0.011 | [8] 0.046 | [9] -0.011 | [10] -0.144 | [11] -0.048 | [12] -0.063 | [13] 0.34 | [14] -0.051 | [15] 0.069 | [16] 0.005 | [17] 0.106 | [18] -0.203 | [19] 0.11

C[C@@H](Oc1cc(-c2cnn(C3CCNCC3)c2)cnc1N)c1c(Cl)ccc(F)c1Cl [crizotinib]
active: [4] -0.576
inactive: [1] -0.018 | [2] 0.028 | [3] 0 | [5] 0.054 | [6] 0.081 | [7] -0.081 | [8] -0.08 | [9] -0.052 | [10] 0.019 | [11] 0.017 | [12] 0.026 | [13] 0.081 | [14] 0.008 | [15] -0.021 | [16] 0.127 | [17] -0.1 | [18] -0.077 | [19] -0.042

CN(CCOc1ccc(C[C@@H]2SC(=O)NC2=O)cc1)c1ccccn1 (racemic) [rosiglitazone]
inactive: [1] 0.062 | [3] -0.074 | [4] 0.013 | [5] 0.005 | [6] 0.003 | [7] 0.027 | [8] 0.047 | [9] 0.029 | [10] -0.048 | [11] 0.038 | [12] 0.012 | [13] 0.019 | [14] 0.008 | [15] -0.015 | [16] 0.063 | [20] 0.063 | [17] 0.103 | [18] 0.052 | [19] -0.036

COc1cccc2cc(-c3nc([C@H]4CC[C@H](C(=O)O)CC4)n4ncnc(N)c34)[nH]c12
inactive: [1] 0.016 | [3] -0.091 | [4] -0.256 | [5] 0.06 | [6] 0.017 | [7] 0.02 | [8] 0.053 | [9] 0.011 | [10] -0.142 | [11] 0.014 | [12] -0.098 | [13] 0.187 | [14] -0.052 | [15] 0.009 | [16] -0.059 | [20] -0.006 | [17] 0.129 | [19] 0.014

O=C1NC(=O)/C(=C\c2ccc3nccnc3c2)S1
inactive: [1] -0.037 | [3] -0.009 | [4] -0.09 | [5] 0.04 | [6] 0.009 | [7] 0.025 | [8] 0.046 | [9] 0.129 | [10] -0.002 | [11] 0.023 | [12] 0.003 | [13] -0.01 | [14] -0.012 | [15] 0.004 | [16] -0.05 | [20] 0.171 | [17] 0.156 | [18] -0.054 | [19] 0.035

C/C(=N\NC(=O)c1cccc(S(=O)(=O)N2CCOCC2)c1)c1cc(Cl)ccc1O
inactive: [1] -0.051 | [2] 0.233 | [3] -0.242 | [4] 0.072 | [5] -0.06 | [6] 0.016 | [7] -0.067 | [8] 0.03 | [9] 0.053 | [10] 0.032 | [11] 0.005 | [12] 0.204 | [13] -0.037 | [14] 0.061 | [15] 0.072 | [17] 0.068 | [18] 0.02 | [19] 0.01
active: [16] 0.372

O=C(O)c1ccc2c(c1)nc(Nc1cccc(Cl)c1)c1ccncc12 [silmitasertib]
inactive: [1] -0.009 | [3] 0.125 | [4] 0.004 | [5] -0.006 | [6] 0 | [7] 0.02 | [8] -0.009 | [9] 0.021 | [10] 0.116 | [11] -0.014 | [12] 0 | [13] -0.065 | [14] -0.078 | [15] 0.057 | [16] 0.053 | [20] 0.023 | [17] 0.104 | [19] 0.135
